# Data: PubChem BioAssay AID493084 (National Center for Advancing Translational Sciences (NCATS), 2011)
# Among all 360,000 compounds or so, about 650 (0.18%) were called active. The full list was thinned out, with actives kept by preference. A number with no mark means an inactive call. Rule as the data show it: active = activation above about 30%; inactive = the rest.
# Target: Thyrotropin-releasing hormone receptor (Homo sapiens) (UniProt P34981)
# Assay: qHTS for Small Molecule Agonists and Allosteric Enhancers of Human TRH Receptor: Primary Screen for Agonists. Also: 0% is about no effect.
# Conditions: TRHR cells, calcium flux fluo-8, FDSS agonist mode; at 2 µM; active compounds read high
# Description: NIH Chemical Genomics Center [NCGC] NIH Molecular Libraries Probe Centers Network [MLPCN] MLPCN Grant: MH089816-01 Assay Submitter (PI): Marvin Gershengorn This project aims to identify small drug-like molecules that activate (agonists) the thyrotropin releasing hormone (TRH) receptor (TRHR) or enhance its TRH-stimulated activity (allosteric enhancers). TRHR, a drug-accessible cell surface receptor expressed in specific brain regions, and its ligand TRH have been implicated in several central nervous system disorders, including depression and anxiety. Small molecule TRHR agonists or allosteric enhancers that are metabolically stable and able to cross the blood-brain barrier might serve as probes to elucidate the roles of brain TRH receptors in animal models, and might be valuable as lead compounds for the development of drugs to treat patients with central nervous system disorders. Upon TRHR-Gq activation in TRHR cells, intracellular calcium is released from stores in the endoplasmic reticulum. […] This primary screen measures compound-induced activation of calcium release.
# For the HTS assay freshly prepared cells are plated at a density of 2000/well in 3 ul of complete DMEM medium containing 10% serum in 1536-well plates and cultured over night at 37 C in a humidified incubator with 5% CO2. The next day, 2 ul of a no wash calcium dye (ABD Bioquest) was added to the cells and plates were incubated at room temperature for 1 hour. For the assay, assay plates were loaded into the FDSS kinetic plate reader. A 10 cycle (1 second/cycle) baseline measurement is taken and then the FDSS online 1536 pintool delivers 23 nl of compound library (as well as TRH controls) to the plate. The plate is measured for kinetically at 1 cycle/sec for 180 seconds and is considered to be the agonist portion of the assay (eg, compounds which activate a positive calcium response during this portion are flagged as potential agonists). Following the 180 second read, 1 ul of either an EC20 (positive modulation assay) is delivered by an onboard pipette head. Measurements are taken kinetically for an additional 180 seconds. TRHR FDSS Screening Protocol 1. Reagent, 3 uL 2000 cells/well 1536 TC treated Black plate in media containing 10% FCS 2. Time, 18 hours, 33.5C 5% CO2 (cells grown at 37C) 3. Reagent, 2 uL ABD fluo-8 Ca dye 4. Time, 30 min-1.5hrs hours, Room temp (6 plates/batch) 5. Detector, EX 480/EM 530C, FDSS 10 cycles baseline (1sec/cycle) 6. Compound, 23 nL of stock solution from library 7. Detector, EX 480/EM 530C, FDSS […] (1sec/cycle) Agonist mode 8. Compound, 1 ul EC20 of TRH made up in HEPES HBSS, 10 nM final 9. Detector, EX 480/EM 530C, FDSS 100 cycles (1sec/cycle) Potentiator mode
# Chain of Thyrotropin-releasing hormone receptor (Homo sapiens) (P34981 whole entry, looked up): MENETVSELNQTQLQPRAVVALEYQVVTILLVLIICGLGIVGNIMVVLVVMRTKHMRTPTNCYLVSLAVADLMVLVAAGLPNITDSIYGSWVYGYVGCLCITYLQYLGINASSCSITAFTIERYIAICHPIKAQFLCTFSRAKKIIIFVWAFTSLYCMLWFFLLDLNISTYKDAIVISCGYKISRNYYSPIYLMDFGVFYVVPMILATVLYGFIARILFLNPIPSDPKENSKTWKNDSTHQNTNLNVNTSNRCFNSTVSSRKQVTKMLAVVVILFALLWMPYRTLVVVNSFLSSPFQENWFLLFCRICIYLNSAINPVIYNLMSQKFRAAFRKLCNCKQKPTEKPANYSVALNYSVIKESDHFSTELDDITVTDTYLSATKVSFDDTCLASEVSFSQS
row,SMILES,activation
1,N#Cc1nc(Nc2cccc(Cl)c2)nc(NC2CCCC2)n1,-2.51%
2,O=[S+]([O-])(c1ccc(OC(F)(F)F)cc1)N1CCN([S+](=O)([O-])c2ccc3c(c2)OCCO3)CC1,-0.283%
3,CCCN(CCC)C(=O)C1CCCN(c2ncnc3c2nc2n3CCCCC2)C1 (stereo unspecified),-0.956%
4,CCN(c1ccc(Cl)cc1)S(=O)(=O)c1nnc(NC(=O)c2ccco2)s1,-0.115%
5,Cn1nnnc1Sc1ncnc2scc(-c3ccccc3[N+](=O)[O-])c12,-0.547%
6,Cc1cccc(N2CCN(c3c(CN4CCCC4)c(=O)oc4ccccc34)CC2)c1C,0.139%
7,Cc1nc2ccc(S(=O)(=O)N(CC(=O)Nc3ccc(F)cc3)Cc3ccccc3)cc2s1,-0.726%
8,COc1ccc(-c2nc(Cn3c(=O)cc(C)c4c(C)nn(-c5ccccc5)c43)c(C)o2)cc1OC,-0.897%
9,CN1C(=O)c2cccc3c(N)ccc(c23)C1=O,152% (active)
10,COc1cc(OC)c(OC)cc1/C=C/c1nc2cc3ccccc3cc2c(=O)n1-c1ccc(F)c(Cl)c1,0.234%
11,CCCN(CCC)c1nc2c(C)cccn2c(=O)c1/C=C1/SC(=S)N(Cc2ccco2)C1=O,12%
12,CCc1ccccc1NC(=S)Nc1cc(OC)c(NC(=O)C(C)C)cc1OC,0.112%
13,O=C1C(F)N([S+](=O)([O-])c2ccc3c(c2)OCCO3)CCN1[S+](=O)([O-])c1c(F)cccc1F (stereo unspecified),0.239%
14,CC1CCCN(c2cc3c(cc2F)c(=O)c(S(=O)(=O)c2cccc(Cl)c2)cn3Cc2ccccc2)C1 (stereo unspecified),0.542%
15,Cc1cc2c(s1)c1cnn(Cc3cc(F)c(Cl)cc3Cl)c(=O)c1n2C,0.185%
16,CCOc1ccccc1N(CC)C(=O)c1cc2ccc3cccnc3c2[nH]1,2.85%
17,COc1cccc2cc(-c3nc(Cl)c4c5c(sc4n3)CC(C)CC5)c(=O)oc12 (stereo unspecified),0.639%
18,CCOC(=O)c1cc2cc(C)ccc2[nH]1,0.835%
19,Cc1nn(-c2ccc(N3CCCCC3)nn2)c(C)c1CCC(=O)NCc1ccc(F)cc1,-0.372%
20,CCOc1cc(/C=C(\C#N)c2nc(-c3cccs3)c(NC(C)=O)s2)ccc1O,37.3% (active)
21,Cc1cc2c(s1)c1cnn(Cc3c(F)cccc3Cl)c(=O)c1n2C,-0.043%
22,CC(=O)Nc1c(C)nn(-c2ccccc2)c1N1CCC(C(=O)Nc2cc(Cl)ccc2C)CC1,-0.0803%
23,COC(=O)c1ccccc1NC(=O)c1cc(-c2ccccc2O)no1,-0.321%

row,SMILES,activation
1,CCOc1cc(/C=C(/C#N)c2ccc(Cl)cc2)cc(Cl)c1OCC(=O)O,-0.184%
2,COc1cccc2c1cc1c(=O)n(CC(=O)N3CCN(c4ccccc4)CC3)nc(C)n12,0.0688%
3,COc1cc(C(=O)NCCS(=O)(=O)N2CCN(c3ccccc3)CC2)cc(OC)c1OC,0.101%
4,Cc1ccc2nc(N3C(=O)C(O)=C(C(=O)c4ccco4)C3c3cccc(O)c3)sc2c1 (stereo unspecified),0.69%
5,O=C(CSc1nc(C2CC2)nc2ccccc12)Nc1ccc2c(c1)OCCO2,-1.49%
6,CCN(CC)c1ccc2oc(=O)c(C)nc2c1,100% (active)
7,Cc1c(C)n(Cc2ccc(Cl)cc2)c2ccc(C(=O)NCCc3ccc(S(N)(=O)=O)cc3)cc12,0.277%
8,CC1=CC2=NC(=O)/C(=C/c3coc4ccccc4c3=O)C(=N)N2O1,111% (active)
9,Cc1c(Cl)cccc1NC(=O)N1CCN(C(=O)c2nsc3ccccc23)CC1,-1.09%
10,Cc1ccccc1NC(=O)c1cc2c([nH]c1=O)CC(C)(C)CC2=O,1.28%
11,COc1ccc(-c2cc(C(=O)NCc3cc(OC)c(OC)c(OC)c3)[nH]n2)cc1,-0.734%
12,O=C(Cn1nc(Cc2cccnc2)c2ccccc2c1=O)N1CCN(c2ccccc2F)CC1,-1.92%
13,CCOC(=O)c1c(S(=O)(=O)N2CCCC(C(=O)NCc3ccc(F)cc3)C2)c(C)n(CC)c1C (stereo unspecified),-0.483%
14,CCOc1cccc(CC(=O)N2CCc3c([nH]c4ccccc34)C2c2ccc(OC)cc2)c1OCC (stereo unspecified),0.0175%
15,Cc1ccccc1NC(=O)CN1C(=O)C(C)(C)c2ccccc21,0.364%
16,CN(c1ccccc1)c1ccc(/C=c2\s/c(=C(/C#N)C(=O)C(C)(C)C)n(Cc3ccco3)c2=O)cc1,40.8% (active)
17,Cc1ccc(S(=O)(=O)c2cn(Cc3ccccc3)c3cc(N4CCCC4)c(F)cc3c2=O)c(C)c1,0.661%
18,CCOC(=O)C1CCN(C(c2ccc(F)cc2)c2sc3nc(-c4ccco4)nn3c2O)CC1 (stereo unspecified),0.0847%
19,CCOc1cc(C2C(C(=O)OC)=C(C)NC3=C2C(=O)c2ccccc23)ccc1O (stereo unspecified),0.256%
20,C=CCSc1nnc(N2C(=O)C(O)=C(C(=O)c3ccco3)C2c2ccc(F)cc2)s1 (stereo unspecified),48.4% (active)
21,CCOc1ccccc1NC(=O)Cn1c(=O)n(Cc2ccco2)c(=O)c2sc3ccccc3c21,-0.0246%
22,Cc1ccc2nc(/C(C#N)=C/c3ccccc3F)[nH]c2c1,1.62%
23,CCN(CC)CCNC(=O)Cn1ncc2c3ccccc3n(Cc3ccccc3C)c2c1=O,1.76%
